Consider 40 compounds from PubChem BioAssay (EPA / NIEHS).

What is called AC50 is the midpoint of the concentration-response curve, whichever way the signal moves.

Calls of active or inactive are those of the source. How the source made its calls: active means hit-call score of the fitted dose curve at least 0.9, where 1 is the maximum; inactive means score below 0.9.

Read-out in this assay: MicroRNA 122 (MIR122), gene 406906
Briefly: LTEA_HepaRG_MIR122: Life Technologies and Expression Analysis (LTEA) Assay for MicroRNA 122 (MIR122) using HepaRG (AID 2283516). As to conditions: mRNA level, 48 h; actives raise or lower the signal. The procedure:
LTEA_HepaRG is a cell based, multiplexed-readout assay that uses HepaRG, a human liver cell line, with measurements taken at 48 hours after chemical dosing on a 96-well plate.LTEA_HepaRG_MIR122 is one of 102 assay component(s) measured in the LTEA HepaRG cell culture assay. It is a marker of MicroRNA.Data from the assay component LTEA_HepaRG_MIR122 was analyzed into 1 endpoint. This assay endpoint, LTEA_HepaRG_MIR122, was analyzed with bidirectional fitting relative to DMSO as the negative control and baseline of activity. Using a type of inducible reporter, measures of mRNA induction for gain or loss-of-signal activity can be used to understand regulation of transcription factor activity. To generalize the intended target to other relatable targets, this assay endpoint is annotated to the microrna intended target family, where the subfamily is post-transcriptional regulation.
A total of 1060 chemcials from the ToxCast library were tested in eight-point concentration-response experiments. Cell culture and cytotoxicity assays were conducted at Thermo Fisher Scientific's Custom Services facility (Madison, WI). A single lot of human HepaRG cells (Thermo Fisher Scientific, Frederick, MD) was used for the cell culture experiments. 96-well format collagen type I coated plates of human HepaRG cells were prepared using established methods. Briefly, cryopreserved HepaRG cells were thawed, plated at a density of approximately 100,000 cells/well in HepaRG Thaw, Plate, and General Purpose media (HPRG770, Thermo Fisher Scientific), and incubated for 48 hours. 0.5% DMSO was selected as vehicle control to balance the requisite need of DMSO in HepaRG cultures to maintain differentiation (for example, baseline metabolism, proportions of hepatocytes vs. cholangiocytes), while enabling further hepatic receptor pathway activation (for example, PXR and CAR) in response to chemical exposure. 48 hours after plating, the culture medium was replaced with HepaRG Serum-Free Incudtion Media. Cells were exposed to each test chemical in duplicate and maintained in CO2 incubators for another 48 hours. Chemical plates were thawed to room temperature and 200x concentrations of treatment groups were prepared. 8-point conentration-reponse curves were made with the highest exposure at 100 uM, followed by half-log dilutions, all in 0.5% DMSO. Each test plate contained variouse controls, induction positive controls (1mM phenobarbital), cytotoxicity positive controls ([…] aflatoxin B1), vehicle controls (0.5% DMSO), and total lysis controls (0.5% DMSO). Cell morphology images were taken using an Essen IncuCyte FLR automated microscope, with six 96-well plates imaged in about 24 minutes. Images were captured and exported and JPEG files. Spent culture media was transfered to black-well plates for the LDH assay, and remaining media was sorted at -80 C for later use. Cells were treated with RLT buffer and frozen until shipped for gene expression analysis. Total RNA was isolated from the cell suspension in 75 uL of Buffer RLT (Qiagen, Germantown, MD 20874) by Quintiles/Expression Analysis (Durham, NC) using a custom isolation procedure. Total RNA from each plate well was transferred to a preamplification plate. Fluidigm's 96.96 Dynamic ArrayTM (Fluidigm, Amsterdam, the Netherlands) technology was used for gene expression analyses by quantitative reverse transcription polymerase chain reaction (qRT-PCR, performed by Quintiles/Expression Analysis, Durham, NC)89. Standard TaqManTM Assays (Applied Biosystems/ThermoFisher Scientific, Foster City, CA) were used to assess the expression of 93 genes selected based on their selectivity and sensitivity to important hepatic receptors known to be modulated by environmental chemicals; importance in human hepatocyte functionality; and hepatotoxicity. […]
For `Clc1ccccc1C(c1ccccc1)(c1ccccc1)n1ccnc1`, the AC50 is 17.3 µM (active).
Regarding `O=CCCCC=O`, the compound was called inactive.
For the compound `CC1=CC(=O)/C(=C(/C)O)C(=O)O1`, the call was inactive.
The same measure, in the same setting: the entry for `O=c1[nH]sc2ccccc12` is “inactive”.
Take `COc1ccc2cc(S(=O)(=O)N[C@H](CC(=O)N[C@H](Cc3ccc(CN4[C@H](C)CCC[C@@H]4C)cc3)C(=O)N(C)C(C)C)c3ccc4c(c3)OCO4)ccc2c1`: the AC50 is 11.4 µM (active).
`CN1C(=O)CC[C@H]1c1cccnc1`: the outcome was inactive.
Turning to `CC(C)(C)c1cc(/C=C2\SC(N)=NC2=O)cc(C(C)(C)C)c1O`, the AC50 is 94.3 µM (active).
As for `CCCCCc1ccc(N)cc1`, the outcome was inactive.
Same read-out and setting: with `O=C(O)Cc1cc(I)c(Oc2ccc(O)c(I)c2)c(I)c1` the entry was “inactive”.
Turning to `CC1(C)NC(=O)N(c2ccc([N+](=O)[O-])c(C(F)(F)F)c2)C1=O`, the AC50 is 80.9 µM (active).
`CN(C[C@@H](CC[N+]12CCC(C3CCCCC3)(CC1)CC2)c1ccc(Cl)c(Cl)c1)C(=O)c1cc(C(F)(F)F)cc(C(F)(F)F)c1`: the AC50 was 12.7 µM (active).
Consider `Cc1cccc2ccccc12`, for which the result was inactive.
On to `Cc1occc1C(=O)Nc1ccc(C(=O)N2CCC(F)(F)/C(=C\C(=O)N3CCC(N4CCCCC4)CC3)c3ccccc32)cc1`, for which the AC50 is 31.2 µM (active).
Still for that read-out and setting: the figure for `CC[C@H](NC(=O)c1cc(F)ccc1NS(=O)(=O)c1cccc2cccnc12)c1ccccc1` is 47.8 µM (active).
For the compound `CC(C)(c1cc(Br)c(O)c(Br)c1)c1cc(Br)c(O)c(Br)c1`, the compound was classed as inactive.
On the same count and under the same terms, with `CCO[Si](CCCNC(N)=O)(OCC)OCC` the entry was “inactive”; with `NC(=O)c1nc(-c2cccc(-c3cc(F)ccc3OCC(F)(F)C(F)(F)F)c2)n[nH]1`, “inactive”.
For the compound `C[C@]12CC[C@@H]3c4ccc(O)cc4CC[C@H]3[C@@H]1CCC2=O`, the outcome was inactive.
In the case of `Cc1ccc(C(C)C)cc1`, the outcome was inactive.
Turning to `Cc1cc2c(cc1C(F)(F)F)N(C(=O)Nc1ccc(Oc3cccnc3C)nc1)CC2`, the AC50 is 46 µM (active).
On the same count and under the same terms, with `CN(C)c1ccc(C(=C2C=CC(=[N+](C)C)C=C2)c2ccc(N(C)C)cc2)cc1` the figure was 6.78 µM (active).
Consider `CCCCOC(=O)c1ccc(O)cc1`, for which the outcome was inactive.
Same read-out and setting: the entry for `Cc1ncc(CO)c(CO)c1O` is “inactive”; for `CCCCCCCC[Si](OCC)(OCC)OCC` it is “inactive”; for `O=C(O)Cn1c(=O)n(Cc2ccc(Br)cc2F)c(=O)c2ccc(Cl)cc21` it is “inactive”.
In the case of `O=C(Nc1ccc(Cl)cc1)Nc1ccc(Cl)c(Cl)c1`, the call was inactive.
For the compound `c1ccc(C[n+]2cccc3ccccc32)cc1`, the AC50 is 22.5 µM (active).
`CCCCOC(=O)CC(CC(=O)OCCCC)(OC(C)=O)C(=O)OCCCC`: the compound was called inactive.
As for `CCCCCCCCCCCC[N+](C)(C)C`, the AC50 was 75 µM (active).
Take `c1ccc2ccccc2c1`: the outcome was inactive.
On the same count and under the same terms, with `c1ccc2n[nH]nc2c1` the entry was “inactive”; with `O=c1ccc2ccccc2o1`, “inactive”; with `CCN(Cc1cccc(S(=O)(=O)O)c1)c1ccc(C(=C2C=CC(=[N+](CC)Cc3cccc(S(=O)(=O)O)c3)C=C2)c2ccccc2S(=O)(=O)[O-])cc1`, “inactive”.
Take `CCN(Cc1cccnc1)C(=O)c1cccc(Cl)c1[C@]1(C)C(=O)N(Cc2ccc(OC)cc2OC)c2ccc(Cl)cc21`: the AC50 is 18.1 µM (active).
Turning to `CC(C)(O)c1ccc(CNC(=O)c2cccnc2Oc2ccc3nonc3c2)cc1`, the result was inactive.
In the case of `O=C(OCCCCCCOC(=O)c1ccccc1)c1ccccc1`, the call was inactive.
In the case of `CCCCCCCCOc1ccc(C(=O)c2ccccc2)c(O)c1`, the outcome was inactive.
Take `O=C(O)c1ccccc1-n1cc(C(=O)O)c(=O)c2cc(Nc3c(F)cc(F)cc3Cl)c(Cl)cc21`: the compound was called inactive.
With `OC12N=C(c3ccccc3)SC1Cc1cc(Cl)ccc12` (stereo not given), the AC50 is 12.1 µM (active).
Still for that read-out and setting: the figure for `Cc1cc(F)ccc1-c1cc(N2CC[C@@H](O)[C@H]2CO)ncc1N(C)C(=O)C(C)(C)c1cc(C(F)(F)F)cc(C(F)(F)F)c1` is 9.28 µM (active).
